Sfp inh – qHTS Assay for Inhibitors of Bacillus subtilis Sfp phosphopantetheinyl transferase (PPTase); Biochemical Sfp PPTase activity, qHTS; Potency, µM, without a hit: largest response in the series, negative = inhibition, actives largely listed as inhibitors; hit rate 3.5% among 310,000; AID 1490, 2009;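 note: the enzyme is Sfp with the accession as filed and its product quenches rhodamine fluorescence; 0% = enzyme reaction without inhibitor and -100% = no enzyme wells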
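Sfp 15 nM + cpd, 15 min RT; start w/ rhodamine-CoA 5 uM, BHQ-2-YbbR 12.5 uM (final); 50 mM Hepes pH 7.6, 10 mM MgCl2, 0.01% NP-40, 0.01% BSA; read 525/598 nm at 0 and 30 min.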
PLK1 PBD block – qHTS for Inhibitors of PLK1-PDB (polo-like kinase 1 - polo-box domain): Primary Screen | AID 720504, 2013 | hit rate 2.8% among 360,000 | Serine/threonine-protein kinase PLK1 (Homo sapiens), P53350 | Potency, µM, for the others: max response, negative = inhibition, usual class: inhibitors | Plk1 PBD binding of FITC phosphopeptide, fluorescence polarization; note: series mostly up to about 57 µM; % is set by controls: 0 for no effect and ±100 for the full control effect; nearly all actives have a fitted effect of over 65% in size
BAZ2B inh – qHTS Assay for Inhibitors of BAZ2B; Bromodomain adjacent to zinc finger domain protein 2B (Homo sapiens), Q9UIF8; AlphaScreen BAZ2B-H3K14Ac peptide displacement; Potency, µM (highest dose often 114 µM), without a hit: top-dose activity change, negative = inhibition, most hits filed as inhibitors; hit rate 4.4% among 360,000; AID 504333, 2011; note: % is set by controls: 0 for no effect and ±100 for the full control effect; nearly all actives have a fitted effect of over 60% in size
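Complex of BAZ2B and biotin-H3K14Ac (50 nM apiece) forms over 30 min at RT, then faces library compounds up to 110 uM for another 30 min; AlphaScreen beads added, 20 min dark incubation, luminescence read.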
JMJD2A Tudor inh – qHTS Assay for Inhibitors of JMJD2A-Tudor Domain; Potency, µM (titrated, usually from 114 µM), for inactives: at the highest dose activity change, negative = inhibition, actives largely listed as inhibitors; Lysine-specific demethylase 4A (Homo sapiens), O75164; AID 504339, 2011; hit rate 4.4% among 390,000; AlphaScreen JMJD2A-Tudor / H3K4me3 peptide binding; note: % is set by controls: 0 for no effect and ±100 for the full control effect; nearly all actives have a fitted effect of over 50% in size
HP1b chromo inh – HTS for Inhibitors of HP1-beta Chromodomain Interactions with Methylated Histone Tails; Chromobox protein homolog 1 (Homo sapiens), P83916; AlphaScreen HP1-beta / biotin-H3K9me3 peptide binding; Potency, µM (titrated, usually from 114 µM), inactives show at the top dose activity change, negative = inhibition, most hits filed as inhibitors; hit rate 0.56% among 390,000; AID 540317, 2011; note: nearly all actives have a fitted effect of over 70% in size
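AlphaScreen: HP1-beta (50 nM) preformed 30 min with biotin-H3(1-18)K9me3 peptide (50 nM) in PBS pH 7.4, 0.01% Tween-20. Compound added for 30 min at RT, then streptavidin donor/nickel chelate acceptor beads (10 ug/mL) for 30 min.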
G9a block – qHTS Assay for Inhibitors of Histone Lysine Methyltransferase G9a. Potency, µM (highest dose often 102 µM), for inactives: at the top dose activity, negative = inhibition, hits mostly inhibitors. hit rate 8.8% among 350,000. Histone-lysine N-methyltransferase EHMT2 (Homo sapiens), Q96KQ7. G9a H3K9 monomethylation, AlphaScreen, 2 h; note: % is set by controls: 0 for no effect and ±100 for the full control effect; nearly all actives have a fitted effect of over 75% in size
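AlphaScreen read-out: biotin-H3K9 peptide (500 nM) methylation by 20 nM enzyme with 20 uM SAM, 2 h at room temperature after 15 min compound preincubation; anti-monomethyl H3K9 antibody plus donor/acceptor beads, 10 min dark.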
An asterisk follows results filed as active; ? = inconclusive; . = not tested or not shown; ! = not active in a repeat; [ ] = another dose, or the depositor's remark. The list is not random: actives were taken first. Their share in the collection is about 12%. Calls come from the whole dose curve; as a rule, active = well fitted curve in the direction sought with a large enough effect; inconclusive = small, poorly fitted or top-dose-only effect, or another doubt; inactive = no such curve, though single readings can be large; an effect the other way counts as inactive or inconclusive. Potency is the fitted concentration of half-maximal effect.

SMILES	Sfp inh	PLK1 PBD block	BAZ2B inh	JMJD2A Tudor inh	HP1b chromo inh	G9a block
c1coc(-c2nnc3sc(Cc4cccs4)nn23)c1	-4%	27µM*	50µM*	40µM*	?	?
N#Cc1cccc(NC(=O)N2CCCC3(CCN(C(=O)c4cc(C(F)(F)F)cc(C(F)(F)F)c4)CC3)C2)c1	13%	.	.	.	.	-1%[12.7 µM]
Cc1ccc2nc(N3CCN(c4ccccc4F)CC3)c3nnnn3c2c1	.	.	0%	-1%	55%	4%[59 µM]
COc1ccc2sc(C)[n+](C)c2c1	45µM*	-4%	3%	-2%	73%	?
CCOC(=O)c1c(-c2ccccc2)oc2ccc(O)c(CN3CCN(C)CC3)c12	6%	0%	-38%	-27%	-8%	50µM*
COc1ccccc1C(=O)NC(=S)Nc1cccc2cc(O)ccc12	.	-20%	.	?	-4%	.
O=S(=O)(c1ccc(C(F)(F)F)cc1)N1CCN(c2nc(-c3ccccc3)nc3ccccc23)CC1	.	.	.	-9%	32%	.
C=CCNCCOCCOc1ccc(C)cc1Br	-18%	5%	56µM*	5µM*	?	3.2µM*
Cc1ccc(C(C2C(=O)CC(C)(C)CC2=O)C2C(=O)CC(C)(C)CC2=O)s1	50µM*	2.7µM*	?	-32%	14%	45µM*
CCCCC1OC23CCCCC2C(C#N)(C#N)C1(C#N)C(=N)O3 (centres undefined)	-1%	-7%	?	-14%	23%	-29%[59 µM]
Cc1ccc(S(=O)(=O)N2CCN(C(=O)C(O)c3ccccc3)CC2)cc1 (centres undefined)	.	-3%	.	.	.	.
O=C(CSc1nnc(-c2ccncc2)n1-c1ccccc1)Nc1ccc(C(=O)O)cc1	-16%	-17%	4%	-9%	3%	50µM*
O=[N+]([O-])c1ccc(/C=N/n2c(CO)nc3ccccc32)s1	12%	-9%	-8%	-26%	5%	-7%[59 µM]
O=C(N/C(=C\c1cccc([N+](=O)[O-])c1)C(=O)N1CCOCC1)c1ccc([N+](=O)[O-])cc1	-14%	-1%	-14%	-14%	9%	-22%
CCC(=O)Nc1nnc(-c2cccs2)s1	20%	-2%	2%	8%	35%	-34%
CC(=O)c1ccc(N2CCN(C(=O)C3CCN(S(=O)(=O)c4cn(C)cn4)CC3)CC2)cc1	.	.	-11%	2%	26%	-2%[12.7 µM]
Nc1nc(NCc2ccccc2)nc(Nc2cccc(F)c2)c1[N+](=O)[O-]	6%	-7%	-4%	-18%	4%	2%[12.7 µM]
COc1ccc(-c2cc(=O)c3c(O)cc(O[C@@H]4OC(COC5OC(C)C(O)C(O)[C@@H]5O)C(O)C(O)C4O)cc3o2)cc1 (some centres undefined)	3%	.	.	.	.	-3%[2.33 µM]
Oc1ccc(/C=C/c2cc(O)cc(O)c2)cc1	6%	-9%	-27%	-27%	15%	7.9µM*!
COc1ccc(CCNCC(C)c2ccccc2)cc1 (centres undefined)	-7%	1%	?	7.9µM*	-38%	45µM*
CCc1ccc(/C=C2\SC(=S)N(CCCC(=O)Nc3ccccn3)C2=O)cc1	1%	16%	10µM*	?	?	2%[0.501 µM]
N=C(N)SCc1nc2ccccc2c(=O)n1-c1ccccc1	50µM*	8.4µM*!	-28%	?	-20%	45µM*
CCOc1ccccc1C(=O)OCC(=O)NCC1CCCCC1	.	-7%	-3%	-15%	17%	-33%[12.7 µM]
CC(=O)c1ccc(NS(=O)(=O)c2ccc3[nH]c4c(c3c2)CCCC4)cc1	.	.	79µM*	?	-12%	?
CC1=C/C(=N\N=C2\NC(=O)C(CC(=O)Nc3ccccc3)S2)CC(C)(C)C1 (centres undefined)	7%	24µM*	0%	?	7%	-33%
